Measured values taken from the supplement of paper PMC11732987, “Enantioselective OTUD7B fragment discovery through chemoproteomics screening and high-throughput optimisation” (Communications Chemistry, 2025).

What was measured:
Test in all cases: log2 ratio of Biotin-Ahx-Ub-VS probe labelling (fragment/DMSO); higher = less target engagement (more negative = stronger competition), active = hit call of the paper (q ≤ 0.05, log2 ratio ≤ -1)
Details in all cases: compound concentration: 200 uM; treatment time: 3 h
USP34 = USP34 (UniProt Q70CQ2)
Chain of USP34 (Q70CQ2 whole entry, the tested form may be a part): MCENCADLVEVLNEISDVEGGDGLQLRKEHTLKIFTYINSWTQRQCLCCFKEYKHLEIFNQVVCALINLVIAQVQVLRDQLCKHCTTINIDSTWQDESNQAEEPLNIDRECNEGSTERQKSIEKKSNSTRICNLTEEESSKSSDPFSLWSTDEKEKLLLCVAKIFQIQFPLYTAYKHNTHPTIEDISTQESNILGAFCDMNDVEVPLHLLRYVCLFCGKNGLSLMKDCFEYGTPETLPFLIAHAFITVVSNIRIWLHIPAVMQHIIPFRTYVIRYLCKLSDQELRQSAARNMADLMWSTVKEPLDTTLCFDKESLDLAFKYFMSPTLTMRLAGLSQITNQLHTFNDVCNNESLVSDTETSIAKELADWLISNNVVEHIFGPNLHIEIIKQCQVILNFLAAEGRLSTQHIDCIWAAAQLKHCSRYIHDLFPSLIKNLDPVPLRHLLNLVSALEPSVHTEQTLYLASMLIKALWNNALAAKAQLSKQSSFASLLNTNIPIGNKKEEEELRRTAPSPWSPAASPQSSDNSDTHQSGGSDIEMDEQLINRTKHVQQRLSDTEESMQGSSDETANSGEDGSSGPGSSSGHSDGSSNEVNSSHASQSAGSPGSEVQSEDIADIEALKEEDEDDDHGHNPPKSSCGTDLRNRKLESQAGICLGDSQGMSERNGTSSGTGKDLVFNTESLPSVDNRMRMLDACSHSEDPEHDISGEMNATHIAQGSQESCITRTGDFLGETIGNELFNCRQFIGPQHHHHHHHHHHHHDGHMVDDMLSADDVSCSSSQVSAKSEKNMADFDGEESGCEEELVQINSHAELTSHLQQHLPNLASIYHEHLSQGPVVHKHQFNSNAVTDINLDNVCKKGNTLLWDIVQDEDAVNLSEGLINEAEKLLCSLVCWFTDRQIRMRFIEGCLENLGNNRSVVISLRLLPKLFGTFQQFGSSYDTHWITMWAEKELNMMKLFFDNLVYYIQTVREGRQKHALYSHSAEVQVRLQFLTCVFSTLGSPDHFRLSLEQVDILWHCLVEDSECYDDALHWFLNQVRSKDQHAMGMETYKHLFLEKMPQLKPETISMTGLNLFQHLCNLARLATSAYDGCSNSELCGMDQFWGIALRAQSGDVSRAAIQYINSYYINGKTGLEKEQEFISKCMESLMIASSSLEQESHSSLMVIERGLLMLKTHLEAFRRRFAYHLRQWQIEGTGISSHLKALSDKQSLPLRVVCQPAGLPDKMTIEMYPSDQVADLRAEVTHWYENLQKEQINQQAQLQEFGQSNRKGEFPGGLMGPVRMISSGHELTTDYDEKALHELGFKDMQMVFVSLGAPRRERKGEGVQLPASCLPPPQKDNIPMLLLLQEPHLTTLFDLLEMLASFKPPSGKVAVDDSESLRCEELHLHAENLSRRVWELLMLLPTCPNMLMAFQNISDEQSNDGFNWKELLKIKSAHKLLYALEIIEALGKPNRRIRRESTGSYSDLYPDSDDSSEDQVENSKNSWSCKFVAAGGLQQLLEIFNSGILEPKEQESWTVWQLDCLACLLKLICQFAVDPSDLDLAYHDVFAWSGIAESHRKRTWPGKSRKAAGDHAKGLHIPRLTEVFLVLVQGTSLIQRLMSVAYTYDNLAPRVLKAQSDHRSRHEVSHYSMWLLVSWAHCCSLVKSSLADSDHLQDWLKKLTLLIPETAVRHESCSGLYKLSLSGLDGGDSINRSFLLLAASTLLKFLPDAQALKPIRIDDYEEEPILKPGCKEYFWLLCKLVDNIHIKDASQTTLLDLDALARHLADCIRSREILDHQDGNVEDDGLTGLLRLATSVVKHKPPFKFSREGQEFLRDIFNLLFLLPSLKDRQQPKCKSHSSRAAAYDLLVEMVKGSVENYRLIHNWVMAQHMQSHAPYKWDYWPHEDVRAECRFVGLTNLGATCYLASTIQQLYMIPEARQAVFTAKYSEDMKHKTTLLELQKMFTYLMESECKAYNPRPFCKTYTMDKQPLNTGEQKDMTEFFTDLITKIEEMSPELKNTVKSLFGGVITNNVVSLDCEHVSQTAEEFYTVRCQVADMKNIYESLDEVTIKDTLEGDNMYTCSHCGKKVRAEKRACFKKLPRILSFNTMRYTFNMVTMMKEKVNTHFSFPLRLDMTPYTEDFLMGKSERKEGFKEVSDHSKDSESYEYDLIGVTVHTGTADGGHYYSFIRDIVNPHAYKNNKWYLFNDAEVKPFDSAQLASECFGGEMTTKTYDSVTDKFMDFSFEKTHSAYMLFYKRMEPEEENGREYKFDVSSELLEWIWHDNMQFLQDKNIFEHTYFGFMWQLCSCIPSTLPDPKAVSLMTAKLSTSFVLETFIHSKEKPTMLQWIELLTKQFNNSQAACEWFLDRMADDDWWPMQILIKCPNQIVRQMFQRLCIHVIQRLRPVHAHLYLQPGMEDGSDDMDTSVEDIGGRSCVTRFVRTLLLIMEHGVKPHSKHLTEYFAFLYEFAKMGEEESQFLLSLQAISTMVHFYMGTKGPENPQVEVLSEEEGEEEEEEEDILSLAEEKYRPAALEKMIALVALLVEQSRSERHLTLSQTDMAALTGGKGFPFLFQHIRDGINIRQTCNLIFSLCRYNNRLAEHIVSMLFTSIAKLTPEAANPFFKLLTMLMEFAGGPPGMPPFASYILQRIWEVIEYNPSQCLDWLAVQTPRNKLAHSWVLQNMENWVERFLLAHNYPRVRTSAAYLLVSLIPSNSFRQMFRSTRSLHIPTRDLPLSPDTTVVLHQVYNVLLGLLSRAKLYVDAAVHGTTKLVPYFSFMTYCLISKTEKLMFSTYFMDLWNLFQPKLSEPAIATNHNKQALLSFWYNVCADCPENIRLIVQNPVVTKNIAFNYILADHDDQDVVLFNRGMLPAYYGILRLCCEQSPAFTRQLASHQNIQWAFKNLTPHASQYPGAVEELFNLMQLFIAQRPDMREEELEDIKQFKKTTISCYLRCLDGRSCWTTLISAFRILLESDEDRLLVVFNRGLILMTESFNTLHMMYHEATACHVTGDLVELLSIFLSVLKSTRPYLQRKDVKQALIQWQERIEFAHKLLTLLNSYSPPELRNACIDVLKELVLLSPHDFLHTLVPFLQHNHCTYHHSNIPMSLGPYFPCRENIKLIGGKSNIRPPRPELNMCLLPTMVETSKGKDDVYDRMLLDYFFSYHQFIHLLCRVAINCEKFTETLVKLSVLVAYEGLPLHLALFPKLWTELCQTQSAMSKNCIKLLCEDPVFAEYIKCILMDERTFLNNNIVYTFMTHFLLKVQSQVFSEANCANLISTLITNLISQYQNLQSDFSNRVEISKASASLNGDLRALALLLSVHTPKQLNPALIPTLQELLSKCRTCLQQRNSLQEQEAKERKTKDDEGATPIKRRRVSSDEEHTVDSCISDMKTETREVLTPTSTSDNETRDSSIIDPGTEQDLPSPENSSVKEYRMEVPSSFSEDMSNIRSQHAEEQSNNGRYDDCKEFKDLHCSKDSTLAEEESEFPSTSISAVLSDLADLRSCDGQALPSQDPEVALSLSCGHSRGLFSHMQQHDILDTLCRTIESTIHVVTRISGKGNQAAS
How it was run: (§1)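 HEK293T lysate (495 µg per sample, in Tris/CHAPS/IGEPAL buffer with protease inhibitors) was exposed in triplicate for 3 h to fragment at 200 µM or to vehicle, then to Biotin-Ahx-Ub-VS at 0.5 µM final for 1 h. Labelled DUBs were enriched on NeutrAvidin, digested with LysC and trypsin, and analysed by diaPASEF LC-MS/MS. Spectronaut label-free quantities were normalised to the global median, and values are average log2 ratios of fragment over vehicle from an unpaired t-test. Only proteins with ≥2 unique peptides were used.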

USP36 = biological target: T1, USP36 (UniProt Q9P275)
T1 sequence (whole entry): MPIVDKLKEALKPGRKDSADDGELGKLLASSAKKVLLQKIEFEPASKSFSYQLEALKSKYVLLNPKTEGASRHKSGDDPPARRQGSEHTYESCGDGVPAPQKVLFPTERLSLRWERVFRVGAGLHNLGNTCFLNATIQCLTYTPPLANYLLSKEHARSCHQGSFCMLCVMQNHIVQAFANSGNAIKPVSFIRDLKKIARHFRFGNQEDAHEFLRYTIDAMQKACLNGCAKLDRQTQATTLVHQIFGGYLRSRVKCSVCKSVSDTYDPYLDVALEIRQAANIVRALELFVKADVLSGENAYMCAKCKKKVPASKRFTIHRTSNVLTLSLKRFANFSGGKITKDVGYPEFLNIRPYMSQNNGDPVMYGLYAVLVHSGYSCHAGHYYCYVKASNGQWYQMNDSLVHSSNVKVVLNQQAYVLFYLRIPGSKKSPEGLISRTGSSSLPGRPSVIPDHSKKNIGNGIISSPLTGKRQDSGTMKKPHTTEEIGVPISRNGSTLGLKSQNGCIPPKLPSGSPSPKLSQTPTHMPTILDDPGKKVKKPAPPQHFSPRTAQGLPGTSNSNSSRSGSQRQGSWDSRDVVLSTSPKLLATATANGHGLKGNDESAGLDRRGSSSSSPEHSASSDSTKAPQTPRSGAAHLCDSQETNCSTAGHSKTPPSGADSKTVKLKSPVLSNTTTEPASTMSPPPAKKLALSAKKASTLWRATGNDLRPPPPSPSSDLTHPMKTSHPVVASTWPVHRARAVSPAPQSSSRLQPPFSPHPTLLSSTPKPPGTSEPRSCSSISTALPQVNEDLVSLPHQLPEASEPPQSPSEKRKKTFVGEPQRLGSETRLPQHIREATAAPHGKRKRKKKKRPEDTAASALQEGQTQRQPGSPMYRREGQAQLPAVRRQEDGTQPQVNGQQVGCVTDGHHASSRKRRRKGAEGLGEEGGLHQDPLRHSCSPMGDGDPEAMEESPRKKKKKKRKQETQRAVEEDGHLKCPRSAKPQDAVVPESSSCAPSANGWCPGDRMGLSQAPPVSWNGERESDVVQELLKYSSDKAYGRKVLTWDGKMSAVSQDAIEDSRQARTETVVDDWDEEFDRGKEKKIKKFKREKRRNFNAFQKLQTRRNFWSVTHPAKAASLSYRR
How it was run: as §1

USP38 = biological target: T2, USP38 (UniProt Q8NB14)
T2 sequence (whole entry): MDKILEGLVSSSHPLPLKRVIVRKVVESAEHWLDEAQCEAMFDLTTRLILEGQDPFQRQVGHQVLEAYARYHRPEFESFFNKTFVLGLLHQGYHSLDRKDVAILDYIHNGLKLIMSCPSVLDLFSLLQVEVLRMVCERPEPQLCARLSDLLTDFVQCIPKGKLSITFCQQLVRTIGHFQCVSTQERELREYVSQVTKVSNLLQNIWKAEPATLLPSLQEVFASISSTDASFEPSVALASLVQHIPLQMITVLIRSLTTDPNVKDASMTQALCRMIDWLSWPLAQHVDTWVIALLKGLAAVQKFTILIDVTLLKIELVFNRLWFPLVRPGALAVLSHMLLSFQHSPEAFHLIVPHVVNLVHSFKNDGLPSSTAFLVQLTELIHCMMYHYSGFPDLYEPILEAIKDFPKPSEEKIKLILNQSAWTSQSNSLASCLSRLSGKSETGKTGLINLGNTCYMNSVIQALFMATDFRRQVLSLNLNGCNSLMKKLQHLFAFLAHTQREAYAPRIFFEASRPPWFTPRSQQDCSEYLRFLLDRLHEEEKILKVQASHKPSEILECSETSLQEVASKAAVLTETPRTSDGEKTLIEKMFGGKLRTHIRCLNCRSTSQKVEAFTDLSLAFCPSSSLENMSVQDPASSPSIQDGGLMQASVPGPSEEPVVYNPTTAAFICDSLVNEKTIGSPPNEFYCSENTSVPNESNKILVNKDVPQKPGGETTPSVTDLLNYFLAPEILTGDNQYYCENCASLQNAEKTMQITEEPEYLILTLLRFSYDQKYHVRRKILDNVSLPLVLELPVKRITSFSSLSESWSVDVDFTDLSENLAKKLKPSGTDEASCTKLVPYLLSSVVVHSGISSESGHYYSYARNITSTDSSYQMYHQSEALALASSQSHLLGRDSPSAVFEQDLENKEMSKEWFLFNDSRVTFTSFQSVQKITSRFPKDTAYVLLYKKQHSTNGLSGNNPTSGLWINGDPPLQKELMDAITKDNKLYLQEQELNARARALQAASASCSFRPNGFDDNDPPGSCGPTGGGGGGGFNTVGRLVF
How it was run: as §1

USP39 = biological target: T3, USP39 (UniProt Q53GS9)
T3 sequence (whole entry): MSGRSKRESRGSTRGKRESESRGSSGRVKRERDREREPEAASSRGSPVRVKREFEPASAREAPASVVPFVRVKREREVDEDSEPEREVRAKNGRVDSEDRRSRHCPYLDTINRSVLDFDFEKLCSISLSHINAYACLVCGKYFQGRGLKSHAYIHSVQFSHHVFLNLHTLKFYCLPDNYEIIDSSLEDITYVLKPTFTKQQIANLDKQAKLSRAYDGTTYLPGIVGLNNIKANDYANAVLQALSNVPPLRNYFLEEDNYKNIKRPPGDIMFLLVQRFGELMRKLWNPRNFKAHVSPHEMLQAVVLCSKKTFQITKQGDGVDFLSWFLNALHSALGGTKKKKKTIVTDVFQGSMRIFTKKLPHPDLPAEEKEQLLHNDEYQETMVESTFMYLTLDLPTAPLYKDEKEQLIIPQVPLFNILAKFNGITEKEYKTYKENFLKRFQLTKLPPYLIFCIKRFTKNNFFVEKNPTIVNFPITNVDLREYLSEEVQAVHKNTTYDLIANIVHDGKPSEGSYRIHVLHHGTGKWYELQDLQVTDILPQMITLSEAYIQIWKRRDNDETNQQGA
How it was run: as §1

USP4 = biological target: T4, USP4 (UniProt Q13107)
T4 sequence (whole entry): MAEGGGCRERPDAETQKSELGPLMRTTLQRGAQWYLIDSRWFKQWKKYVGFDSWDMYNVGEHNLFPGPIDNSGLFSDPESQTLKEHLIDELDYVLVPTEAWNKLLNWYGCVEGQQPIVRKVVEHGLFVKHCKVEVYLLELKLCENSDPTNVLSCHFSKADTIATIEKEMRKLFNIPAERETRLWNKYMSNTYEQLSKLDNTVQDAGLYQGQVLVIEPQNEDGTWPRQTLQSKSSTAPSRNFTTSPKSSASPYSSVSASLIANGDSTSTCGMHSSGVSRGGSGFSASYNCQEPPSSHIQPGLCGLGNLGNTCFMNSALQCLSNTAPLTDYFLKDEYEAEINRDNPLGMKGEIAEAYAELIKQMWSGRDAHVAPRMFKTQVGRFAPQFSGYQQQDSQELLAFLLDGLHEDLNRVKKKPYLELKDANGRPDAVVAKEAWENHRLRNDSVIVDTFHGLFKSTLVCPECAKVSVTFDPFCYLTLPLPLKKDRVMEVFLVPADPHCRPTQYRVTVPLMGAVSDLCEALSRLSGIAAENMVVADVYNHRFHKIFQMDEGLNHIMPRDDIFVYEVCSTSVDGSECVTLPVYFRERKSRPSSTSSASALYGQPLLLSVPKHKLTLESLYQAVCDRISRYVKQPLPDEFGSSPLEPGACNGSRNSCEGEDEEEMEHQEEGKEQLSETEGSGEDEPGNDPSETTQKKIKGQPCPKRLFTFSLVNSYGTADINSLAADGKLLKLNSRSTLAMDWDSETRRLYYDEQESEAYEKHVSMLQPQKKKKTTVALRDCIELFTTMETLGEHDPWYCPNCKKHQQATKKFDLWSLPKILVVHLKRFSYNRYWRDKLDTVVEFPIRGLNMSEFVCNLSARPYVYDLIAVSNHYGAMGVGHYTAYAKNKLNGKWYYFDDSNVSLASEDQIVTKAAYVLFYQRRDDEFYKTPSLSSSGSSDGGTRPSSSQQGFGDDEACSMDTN
How it was run: as §1

Measured: log2 ratio of Biotin-Ahx-Ub-VS probe labelling

CN(C)S(=O)(=O)c1ccccc1CNC(=O)CCl
inactive: USP34 0.137 | USP36 -0.00554 | USP38 0.218 | USP39 0.237 | USP4 -0.0523
